These results are taken from PubChem BioAssay (Tox21).

Inconclusive results are not listed. Entries that show only a call come without a potency. Activity calls are given as the source filed them. The call rests on the fitted dose curve; in most records, active means well fitted cell-killing curve with a large enough effect in the repeat runs; inconclusive means weak or mixed curves, or effect the other way; inactive means flat fitted curve, though single readings scatter.
Potency means the concentration at half of the fitted maximal effect.

The assay can be described thus: qHTS assay to identify small molecule agonists of the sonic hedgehog signaling (Shh) pathway - cell viability counter screen (AID 1259366). Further: nearly all actives have a fitted effect of over 50% in size. The following applies: NIH/3T3 Gli1-Luc viability, CellTiter-Fluor, 24 h; series mostly up to 92.4 µM. The text has this: National Center for Advancing Translational Sciences [NCATS]
NIH Chemical Genomics Center [NCGC]
U.S. Environmental Protection Agency [EPA]
National Institutes of Environmental Health Sciences [NIEHS]
National Toxicology Program [NTP]
U.S. Food and Drug Administration [FDA]
The sonic hedgehog (Shh) pathway is essential for normal embryonic development. Dysregulation of the Shh pathway can cause severe developmental defects in organs. Therefore chemicals that interfere with the pathway are potential developmental toxicants. A cell line designated 3T3Gli1-Luc (DMB/OARSA/CFSAN/FDA, Laurel, MD), a NIH/3T3 derived clone containing stably integrated Gli1-Luc reporter is used to detect chemical interference of the Shh pathway, by changes in the expression of the firefly Luc gene under the control of the Gli1 transcriptional response element. This cell line was used to screen Tox21 libraries for identifying and prioritizing the potential developmental toxicants that interfere Shh pathway. The cytotoxicity of the compounds was tested in parallel by measuring the cell viability using CellTiter-Fluor assay system (Promega, Madison, WI) in the same wells.
Tox21 Assay Protocol Summary:
3T3 Gli1-Luc cells were dispensed at 2,000 per well in 5uL of culture medium into white solid bottom 1536-well plates (Greiner Bio-One, Monroe, NC) using a Multidrop Combi (Thermo Scientific, Waltham, MA) dispenser. The assay plates were incubated at 37 C and 5% CO2 for 4hr, and then 23nL of compounds dissolved in DMSO and positive control were transferred using a Pintool station (Wako, San Diego, CA). The assay plates were incubated at 37C and 5% CO2 for 24hr. For viability read, after 23hr of compound treatment, 1uL of CellTiter-Fluor reagent (Promega Corporation, Madison, WI) was added to each well of the assay plates using Flying Reagent Dispenser (FRD, Aurora Discovery, San Diego, CA) and incubated the assay plates at 37C for 1hr. The fluorescence signal was quantified using a ViewLux plate reader (Perkin Elmer, Shelton, CT).
`O=[N+]([O-])c1cc(Cl)c(Cl)c(Cl)c1Cl`: the Potency is 24.2 µM (active). Next, `Cc1cc2c(cc1C(F)(F)F)N(C(=O)Nc1ccc(Oc3cccnc3C)nc1)CC2`: “inactive”; `O=C(Nc1cccc(C(F)(F)F)c1)c1cc(Br)cc(Br)c1O`: “inactive”. The value for `NC(=O)CC[C@@H]1NC(=O)[C@H](Cc2ccccc2)NC(=O)[C@H](Cc2ccc(O)cc2)NC(=O)CCSSC[C@@H](C(=O)N2CCC[C@H]2C(=O)N[C@@H](CCCN=C(N)N)C(=O)NCC(N)=O)NC(=O)[C@H](CC(N)=O)NC1=O` was “inactive”; that for `O=[N+]([O-])c1ccccc1Nc1ccccc1` was “inactive”; that for `O=CC=C(c1ccccc1)c1ccccc1` was 49 µM (active).

Regarding `CCCCC(CC)CN=C(N)NC(N)=NCCCCCCN=C(N)NC(N)=NCC(CC)CCCC` (stereo not given), the Potency is 23.7 µM (active). The value for `CC(C)(C)C1CCC(CC2=C(O)c3ccccc3C(=O)C2=O)CC1` (stereo not given) was “inactive”; that for `CCCCC(CC)COP(=O)(O)OCC(CC)CCCC` (stereo not given) was “inactive”; that for `Cc1ccc(-n2nc(C(C)(C)C)cc2NC(=O)Nc2ccc(OCCN3CCOCC3)c3ccccc23)cc1` was “inactive”. Next, `CC(C)(C)c1ccc(C(=O)O)cc1`: “inactive”; `CCCCN(CCCC)C(=O)N(CCCC)CCCC`: “inactive”; `CCCCCCCCOc1ccccc1C(=O)Nc1ccc(C(=O)OCC[N+](C)(CC)CC)cc1`: “inactive”. The value for `O=c1c(-c2ccccc2)c1-c1ccccc1` was 13.3 µM (active). With `c1ccc(CSCc2ccccc2)cc1`, the Potency entry was “inactive”. With `CC1=NC(C)OC1C` (stereo not given), the Potency entry was “inactive”. The value for `CCCCCCCCCCCCCCCCCC[N+](C)(C)C` was 68.8 µM (active); that for `C[C@H]1[C@H]2CC[C@H]3[C@@H]4CC=C5C[C@@H](N(C)C)CC[C@]5(C)[C@H]4CC[C@]23CN1C` was “inactive”.

As to `C[n+]1ccn(Cc2ccccc2)c1`, the Potency entry is “inactive”. The value for `NNc1nc(-c2ccc(N)cc2)cs1` was “inactive”; that for `C[C@]12CCC(=O)C=C1CC[C@@H]1[C@@H]2[C@@H](O)C[C@@]2(C)[C@H]1CC[C@]2(O)C(=O)COC(=O)CCC(=O)O` was “inactive”. The value for `CCOC(=O)/C=C(C)/C=C/C=C(C)/C=C/c1c(C)cc(OC)c(C)c1C` was “inactive”.

`On1ccccc1=S`: the Potency is 1.71 µM (active).

As to `CCN1/C(=C/C=C/c2sc3ccccc3[n+]2CC)Sc2ccccc21`, the Potency is 4.61 µM (active).

On to `[Cl][Au]([Cl])[Cl]`, for which the Potency is 3.86 µM (active).

`Nc1ccccc1O`: the Potency is 24 µM (active). The value for `CCCCCCCCCCC=O` was “inactive”; that for `CCCCN(CCCC)c1ccc(C(=O)c2ccccc2C(=O)O)c(O)c1` was “inactive”. Next, `Oc1cccc2cc3cccc(O)c3c(O)c12`: “inactive”; `C[C@H](CCC(=O)O)[C@H]1CC[C@H]2[C@@H]3CC[C@@H]4C[C@H](O)CC[C@]4(C)[C@H]3CC[C@]12C`: “inactive”; `Cc1cc(O)c(C(C)(C)C)cc1C(C)(C)C`: 61.1 µM (active). In the case of `ON=C1CCCC1`, the Potency entry was “inactive”. The value for `Clc1ccc2nsnc2c1NC1=NCCN1` was “inactive”; that for `O=c1[nH]sc2ccccc12` was 13.7 µM (active); that for `CCC(C)(C)C1CCCCC1OC(C)=O` (stereo not given) was “inactive”. Next, `CCCCCCCCNC(C)C(O)c1ccc(SC(C)C)cc1` (stereo not given): 16.8 µM (active). On to `O=C(OCC(COC(=O)c1ccccc1)(COC(=O)c1ccccc1)COC(=O)c1ccccc1)c1ccccc1`, for which the Potency entry is “inactive”. The value for `CCCCCOc1ccccc1/C(=C\SC)n1ccnc1` was “inactive”. As for `N/C(=N\N=C\c1ccc(Cl)cc1)N/N=C/c1ccc(Cl)cc1`, the Potency entry is “inactive”.

Consider `Cc1cccc(N(C)C(=S)Oc2ccc3c(c2)C2CCC3C2)c1` (stereo not given), for which the Potency result is “inactive”.
